# Hit rate of the full screen: of about 1,400 compounds, about 940 (67%) were called active. Not shown: some 27% with an inconclusive outcome. The call rests on the fitted dose curve. The set was probably picked from earlier hits. The list is a sample of the results.
# Molecular target: Atrial natriuretic peptide receptor 2 (Homo sapiens) (UniProt P20594)
# Test: Natriuretic polypeptide receptor (hNpr2) antagonism - Subtype selectivity assay; further: nearly all actives have a fitted effect of over 70% in size
# Settings: HEK293 hNpr2 GloSensor cGMP luminescence, CNP-stimulated
# Procedure: F. Fan, B. F. Binkowski, B. L. Butler, P. F. Stecha, M. K. Lewis, K. V. Wood, Novel genetically encoded biosensors using firefly luciferase. ACS Chem Biol 3, 346-351 (2008).
# PROTOCOL TABLE (as described by Inglese J, Shamu CE and Guy RK. 2007) SEQUENCE No. (e.g., 1, 2, 3, etc.); PARAMETER (e.g., Cells, Incubation, Reagent, etc.); VALUE and DESCRIPTION. 1. Cells. Seed 1500 HEK293 cGMP-sensor cells expressing hNpr2 per well in 4uL into Greiner 1536-well white/solid bottom high base, TC plates. 2. Incubation. Incubate plated cells at 37C in 5% CO2, 95% RH overnight. 3. Reagent. Add 1uL per well GloSensor reagent from Promega (2% final concentration) or CO2 independent media vehicle control to respective columns of Greiner 1536-well plates. 4. Incubation. Incubate plated cells at ambient temperature for 2 h., protect from light. 5. Compounds. Library compounds and DMSO vehicle control added at 23nL per well, transferred by Pin Tool. 6. Incubation. Incubate plated cells for 30 min. at ambient temperature, protect from light. 7. Detector. GloSensor baseline pre-read luminescence measured using CCD-based camera (Viewlux). 8. Compound. Add 1uL of hNppC peptide to 1 nM final concentration to stimulate hNpr2 or CO2 independent media as vehicle control. 9. Incubation. Incubate treated cells at ambient temperature for 20 min., protect from light. 10. Detector. GloSensor post-hNppC luminescence measured using CCD-based camera (Viewlux). NOTES (numbers refer to Sequence numbers above) 1. HEK293 cells expressing hNpr2 and GIP/pGS-40F were grown to 85-95% confluence (48-72 h) in T175 culture flasks (CO2 independent media supplemented with 10% FBS, 1% Pen/Strep antibiotics, and 1 ug/mL puromycin). Trypsinize and harvest cells from T175 culture flasks and filter through 40 um cell strainer. Cells counted with Invitrogen Countess (30,000,000 - 50,000,000 cells/flask). Cells diluted to a final concentration of 375 cells/uL in CO2 independent media and a Millipore multidrop used to dispense 1500 cells per well (4uL/well) into 13 1536-well Greiner White/Solid bottom, high base tissue-culture treated (TC) plates and one Aurora 1536-well Black/Clear bottom, low base, TC plate (for visual inspection of cell health throughout the duration of the assay). 2. Cells incubated for 24 h. at 37C in 95% RH incubator with metal lid having gas-exchange holes. 3. Prepare GloSensor Reagent (Promega): Reconstitute GloSensor luciferase substrate by adding 8.2mL Hepes buffer to 250mg substrate, mix well, protect from light and stored at -80C. Prepare a fresh 12% GloSensor solution in CO2 independent supplemented plating media (see above). Mix well and store at ambient temperature, protected from light. 1uL 12% GloSensor Luciferase Reagent added (2% final concentration) to respective columns of 13 x 1536-well Greiner plate with BioRaptr, 1uL CO2 independent plating media added to respective columns as vehicle control with BioRaptr. 4. Cells incubated for 2 h. at ambient temperature, protected from light with metal lid having gas-exchange holes. 5. 23nL of library compounds or DMSO vehicle control transferred to 13 Greiner white/solid bottom high base, TC plates in 11 interplate 1:3 titrations (see Yasgar, A. et al. 2008) with Pintool. 6. Cells incubated for 30-50 min. at ambient temperature protected from light with metal lid having gas-exchange holes. 7. Read cellular baseline GloSensor luminescence in presence of test library compounds on the ViewLux [Exposure = 10 s.; Gain = High; Speed = Slow; and Binning = 2X.] 8. hNppC peptide agonist solution prepared at 1 mM (in H2O) stock concentration. From this a working dilution was prepared at 6 nM in CO2 Independent media. 1uL of 6 nM hNppC agonist (1 nM final concentration) or CO2 Independent media vehicle control dispensed into respective columns of 13 x Greiner 1536-well white/solid bottom, tissue culture plates with BioRaptr. 9. Cells incubated for 20 min. at ambient temperature, protected from light with metal lid having gas-exchange holes. 10. […]
# Potency means the concentration at half of the fitted maximal effect.
# Chain of Atrial natriuretic peptide receptor 2 (Homo sapiens) (P20594 whole entry, looked up): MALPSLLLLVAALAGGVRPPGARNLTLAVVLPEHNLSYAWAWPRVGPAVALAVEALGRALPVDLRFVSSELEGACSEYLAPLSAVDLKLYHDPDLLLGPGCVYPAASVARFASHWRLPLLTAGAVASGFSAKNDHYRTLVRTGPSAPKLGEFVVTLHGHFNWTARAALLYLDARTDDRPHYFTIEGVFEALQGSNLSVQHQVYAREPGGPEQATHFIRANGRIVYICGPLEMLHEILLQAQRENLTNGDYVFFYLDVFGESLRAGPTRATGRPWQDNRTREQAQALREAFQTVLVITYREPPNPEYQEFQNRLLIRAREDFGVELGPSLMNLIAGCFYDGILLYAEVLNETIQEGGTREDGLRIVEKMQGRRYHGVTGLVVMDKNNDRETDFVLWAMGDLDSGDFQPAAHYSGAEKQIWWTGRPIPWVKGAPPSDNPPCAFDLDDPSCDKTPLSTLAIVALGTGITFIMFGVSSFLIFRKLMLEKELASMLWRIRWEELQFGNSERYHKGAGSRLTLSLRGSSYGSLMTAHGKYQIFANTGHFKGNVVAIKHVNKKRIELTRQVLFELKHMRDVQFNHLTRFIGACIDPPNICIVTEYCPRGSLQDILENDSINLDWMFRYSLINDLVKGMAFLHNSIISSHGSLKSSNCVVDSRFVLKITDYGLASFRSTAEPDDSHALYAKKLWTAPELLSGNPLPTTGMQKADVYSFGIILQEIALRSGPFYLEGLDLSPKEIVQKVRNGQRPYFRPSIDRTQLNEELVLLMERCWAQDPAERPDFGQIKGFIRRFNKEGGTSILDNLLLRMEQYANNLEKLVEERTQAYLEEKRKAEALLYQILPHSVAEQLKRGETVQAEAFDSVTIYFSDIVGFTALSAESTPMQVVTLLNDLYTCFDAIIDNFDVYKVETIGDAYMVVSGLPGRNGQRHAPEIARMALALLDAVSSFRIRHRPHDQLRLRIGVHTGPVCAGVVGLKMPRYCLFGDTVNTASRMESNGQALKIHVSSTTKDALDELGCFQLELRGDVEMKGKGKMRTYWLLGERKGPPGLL
row,Structure (SMILES),Potency
1,CCC(CC)c1cc([C@H]2CN3CC[C@H]2C[C@@H]3CNS(=O)(=O)Cc2ccccc2)nc(-c2ccncc2)n1,21.7 µM (active)
2,COc1cc2c(cc1Oc1cccc(N(C)C)c1)NC(=O)C21CCN(c2cnccn2)CC1,19.3 µM (active)
3,COc1cc2c(cc1OCc1ccncc1)NC(=O)C21CCN(c2ncc(F)cn2)CC1,39.6 µM (active)
4,COc1cc2c(cc1Oc1cccc(N(C)C)c1)NC(=O)C21CCN(Cc2ccccn2)CC1,21.7 µM (active)
5,COc1cc2c(cc1Oc1cccc(N(C)C)c1)NC(=O)C21CCN(CCC(C)C)CC1,28 µM (active)
6,CCC(CC)c1cc([C@H]2CN3CC[C@H]2C[C@@H]3CNC(=O)NCc2ccccc2)nc(-c2ccncc2)n1,12.2 µM (active)

# Reference: PubChem BioAssay AID1347046 (National Center for Advancing Translational Sciences (NCATS), 2019)
